From PubChem BioAssay

Test: probe aCHRDL2 binding to arrayed compounds – biochemical, biotinylated probe, 635/667 nm fluorescence, primary screen (AID 1100)
Settings: small-molecule microarray, higher = more signal

In order of rising composite z-score:
1. CO[C@H]1COC(=O)[C@H](C)COC(=O)CC=C[C@@H](C)[C@H](OC)COC(=O)CC=C[C@@H]1C  -1.28
2. CC(C)=CCCC(C)=CCON=C1C[C@@H](O)[C@@H](O)[C@@H]2[C@@H]3C(=O)N(C[C@@H]4CCCO4)C(=O)[C@@H]3CC[C@@H]12  -0.753
3. O=C1O[C@@H](c2ccccc2)[C@@H](c2ccccc2)N2[C@@H](c3ccccc3OCCO)[C@]3(C(=O)Nc4ccc(C#CCCO)cc43)[C@@H](C(=O)O)[C@H]12  -0.721
4. CCN1C(=O)[C@H]2[C@H]3[C@H](O)[C@H](O)CC(=NOC(C)CN4CCCCc5nc(C)c(C)cc54)[C@@H]3CC[C@H]2C1=O (stereo partly specified)  -0.667
5. CO[C@@H]1COC(=O)[C@@H]2CCCN2C(=O)[C@@H](C)COC(=O)[C@H](COCc2ccccc2)NC(=O)CC=C[C@H]1C  -0.664
6. C=CC[C@@H]1C=C[C@H](ON=C2c3cc(OC)ccc3O[C@H](c3cccc(OC)c3)[C@H]2O)[C@@H](CO)O1  -0.626
7. C=C(/C(=C/C[C@H](OC(C)=O)c1ccc(OCCO)cc1)c1cnc2ccccc2c1)C(C)C  -0.611
8. CO[C@@H]1COC(=O)[C@H](C)NC(=O)[C@@H](C)COC(=O)CCC[C@H]1C  -0.554
9. COC(=O)CC=C[C@@H](C)[C@H](OC)c1ccccc1Br  -0.499
10. CCCC[C@@H](O)C1=C(C)C[C@H]2C(=O)N(Cc3ccccc3)C(=O)[C@H]2[C@H]1CO  -0.494
11. COc1ccc(O[C@H]2C=C[C@@H](c3ccccc3)O[C@@H]2COC(=O)CCC(C)=NOCC[C@@H]2C=C[C@H](OC(C)=O)[C@@H](COC(C)=O)O2)cc1  -0.483
12. O=C1[C@H]2[C@H]3[C@H](O)[C@H](O)CC(=NOCc4ccccc4)[C@H]3CC[C@H]2C(=O)N1C[C@@H]1CCCO1  -0.418
13. CCCNC(=O)OC[C@H]1O[C@H](CCON=CC[C@@H]2C=C[C@H](OC(C)=O)[C@@H](COC(C)=O)O2)C=C[C@@H]1Oc1ccc(OC)cc1  -0.412
14. CCOC(=O)[C@H](Cc1ccccc1)NC(=O)CCC1CC(OC(=O)NCc2ccc3c(c2)OCO3)CC2(CCCC(COC(=O)NCc3cccc(C(F)(F)F)c3)O2)O1 (stereo partly specified)  -0.338
15. CC(=O)C[C@H](O)[C@@H](NC(=O)OC(C)(C)C)C(C)C  -0.306
16. COCCNC(=O)OCC1CCCC2(CC(OC(=O)NCCc3ccc(F)cc3)CC(CCC(=O)N[C@@H](C)C(=O)OC)O2)O1 (stereo partly specified)  -0.273
17. CCOC(=O)NN=C1C[C@@H](O)[C@@H](O)[C@@H]2[C@@H]3C(=O)N(C[C@@H]4CCCO4)C(=O)[C@@H]3CC[C@@H]12  -0.133
18. O=C1[C@H]2[C@H]3[C@H](O)[C@H](O)CC(=NO[C@@H]4O[C@H](CO)[C@@H](O)[C@H](O)[C@H]4O)[C@H]3CC[C@H]2C(=O)N1C1CCCCC1  -0.0589
19. CC1CC/C=C\[C@H]2OC34C=CCN(C(C)C)C(=O)[C@H]3N(CCCO)C(=O)[C@@H]4C2C(=O)O1 (stereo partly specified)  0.0886
20. C=CCC(OC(C)=O)[C@@H]1[C@@H](N(Cc2cc3ccccc3o2)C(=O)Cc2ccc(F)cc2)c2cc(OCCCO)ccc2N1C(=O)Cc1ccc(OC)cc1 (stereo partly specified)  0.102
21. CC(=O)OC[C@H]1O[C@@H](ON=C[C@@H](C)[C@H](OCc2ccccc2)C(C)C)[C@H](OC(C)=O)[C@@H](OC(C)=O)[C@@H]1OC(C)=O  0.169
22. CC(C)C[C@@H]1NC(=O)[C@H]2C[C@@H](C(=O)O)[C@@H](c3ccc(O)cc3)N2C1=O  0.171
23. CCc1cc2c(nc1CC)CCN(CCC(C)=NOC[C@@H](O)COCc1ccco1)C2  0.202
24. COc1ccccc1CN1C(=O)c2ccccc2[C@@H](C(=O)NCC(F)(F)F)[C@@H]1c1ccc(CO)cc1  0.245
25. CC(CCN1CCc2nc(-c3ccccc3)c(-c3ccccc3)cc2C1)=NOC(C)CN1CCCCc2nc(C)c(C)cc21 (stereo unspecified)  0.318
26. COC(=O)C1=CCC(c2cccc(Cl)c2)O1 (stereo unspecified)  0.381
27. COCCOC(=O)N1C(=O)[C@@]2(c3cc(C#CC4(O)CCCCCC4)ccc31)[C@H](c1ccc(OCCO)cc1)N1[C@H](c3ccccc3)[C@H](c3ccccc3)OC(=O)[C@H]1[C@@H]2C(=O)NC[C@H](O)c1ccccc1  0.389
28. CC(C)OC(=O)C=C1C[C@@H](c2ccc(C#N)cc2)O[C@@H](c2ccc(C#N)cc2)O1  0.407
29. O=C(NN=C1C[C@@H](O)[C@@H](O)[C@@H]2[C@@H]3C(=O)N(c4cccc(Oc5ccccc5)c4)C(=O)[C@@H]3CC[C@@H]12)OCc1ccccc1  0.548
30. C[N+](C)(C)CCCCCCNC(=O)[C@@H]1C[C@@H]2C(=O)N3CCC[C@H]3C(=O)N2[C@@H]1c1cccc(OCCO)c1  0.824
31. CCCNC(=O)[C@@H]1c2ccccc2C(=O)N(Cc2ccccc2Cl)[C@H]1c1ccc(CO)cc1  0.846
32. COC(=O)c1c(CC[C@@H](CO)NC(=O)N[C@H](Cc2ccccc2)Cn2cc(-c3ccccc3N)nn2)oc(C(C)=O)c1C(=O)OC  0.886
33. Cc1ccc(S[C@]2(C(=O)O)CC(=O)N(Cc3ccccc3)[C@@H]2c2ccc(CO)cc2I)cc1  0.894
34. CCCC=C(CCC)[C@@H](NC(=O)c1ccc(-c2ccccc2)cc1)c1ccc(C(=O)OC)cc1  1
35. COCCCNC(=O)[C@@]1(CCS(=O)(=O)c2ccccc2)N=C(c2ccc(OCCCO)cc2)O[C@H]1c1ccccc1  1.16
36. CC(C)(C)OC(=O)CC[C@]1(C(N)=O)COC(c2ccc(OCCCO)cc2)=N1  1.38
